Structures can show the parent of a compound that is named as a salt.
Columns and labels:
Settings in all cases: incubation time: 27 h, anaerobic, 37 °C;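 for the amine columns active = adjusted P below 0.05 in both replicates with a change the same way and a mean fold change under 0.8 or over 1.25; inactive = the rest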
[1] = tested on: Clostridium sporogenes DSM 1664; assay: growth (OD595) fold change vs plate DMSO controls (fold change (ratio)); higher = more growth
Summary of the method: (§1)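 Each value is the mean of 2 biological replicates, and fold changes above 1.5 were set to NA. The underlying readings were taken at 595 nm from shaken anaerobic mGAM cultures in 96-well plates after 27 h at 37 °C. They were blank-subtracted, corrected for compound background using 20 µM compound solutions in water, and converted to OD with a calibration factor of 5. Growth is the fold change relative to the median of the plate DMSO controls.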

[2] = tested on: Escherichia coli IAI1; assay: as above
Summary of the method: as §1

[3] = tested on: Klebsiella aerogenes DSM 30053; assay: as above
Summary of the method: as §1

[4] = tested on: Ruminococcus gnavus DSM 108212; assay: as above
Summary of the method: as §1

[5] = tested on: Klebsiella aerogenes DSM 30053; assay: fold change of Histamine concentration vs plate DMSO controls (fold change (ratio)); higher = more amine produced, active = hit call of the paper (significant change in both replicates, either direction)
Summary of the method: (§2)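 Each value is the fold change relative to DMSO-only wells on the same plate. Four gut bacterial strains were grown anaerobically in mGAM at 37 °C for 27 h in 80 µL wells, starting at OD 0.1 before a 1:1 dilution, with compounds at 20 µM final (sweeteners 50 µM). Whole cultures were extracted with cold acetonitrile/methanol containing 0.1% formic acid, centrifuged, and amines were quantified by LC–triple-quadrupole MS (dynamic MRM) against external calibration curves with within-batch drift correction. Values are means of 2 biological replicates.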

[6] = tested on: Clostridium sporogenes DSM 1664; assay: fold change of Tryptamine concentration vs plate DMSO controls (fold change (ratio)); higher = more amine produced, active = hit call of the paper (significant change in both replicates, either direction)
Summary of the method: as §2

[7] = tested on: Ruminococcus gnavus DSM 108212; assay: as above
Summary of the method: as §2

[8] = tested on: Escherichia coli IAI1; assay: fold change of Putrescine concentration vs plate DMSO controls (fold change (ratio)); higher = more amine produced, active = hit call of the paper (significant change in both replicates, either direction)
Summary of the method: as §2

[9] = tested on: Klebsiella aerogenes DSM 30053; assay: as above
Summary of the method: as §2

[10] = tested on: Escherichia coli IAI1; assay: fold change of Cadaverine concentration vs plate DMSO controls (fold change (ratio)); higher = more amine produced, active = hit call of the paper (significant change in both replicates, either direction)
Summary of the method: as §2

[11] = tested on: Klebsiella aerogenes DSM 30053; assay: as above
Summary of the method: as §2

[12] = tested on: Ruminococcus gnavus DSM 108212; assay: fold change of 2-Phenylethylamine concentration vs plate DMSO controls (fold change (ratio)); higher = more amine produced, active = hit call of the paper (significant change in both replicates, either direction)
Summary of the method: as §2

SMILES | growth [1] | growth [2] | growth [3] | growth [4] | fold change of Histamine concentration [5] | fold change of Tryptamine concentration [6] | fold change of Tryptamine concentration [7] | fold change of Putrescine concentration [8] | fold change of Putrescine concentration [9] | fold change of Cadaverine concentration [10] | fold change of Cadaverine concentration [11] | fold change of 2-Phenylethylamine concentration [12]
Cn1c([N+](=O)[O-])cnc1COC(N)=O [Ronidazole] (20 µM) | 0.00699 | 1.05 | 0.963 | 0.0625 | 0.617 (active) | 0.0193 (active) | 0.0355 (active) | 0.99 (inactive) | 0.97 (inactive) | 1.17 (inactive) | 1.03 (inactive) | 0.0387 (active)
COc1ccc(CC(C)NCC(O)c2ccc(O)c(NC=O)c2)cc1 (stereo unspecified) [Formoterol fumarate] (20 µM) | 1.13 | 1.21 | 1.11 | 1.3 | 0.864 (inactive) | 1.03 (inactive) | 1.1 (inactive) | 1.03 (inactive) | 0.951 (inactive) | 0.91 (inactive) | 1.09 (inactive) | 1.11 (inactive)
O=C(NCc1ncc(C(F)(F)F)cc1Cl)c1c(Cl)cccc1Cl (20 µM) | 1 | 0.98 | 1 | 1.03 | 1.01 (inactive) | 0.989 (inactive) | 1.01 (inactive) | 1.01 (inactive) | 1.02 (inactive) | 1.01 (inactive) | 1.01 (inactive) | 0.956 (inactive)
COc1c(Cl)ccc(Cl)c1C(=O)O (20 µM) | 1.05 | 1.02 | 1.03 | 1.19 | 0.99 (inactive) | 0.999 (inactive) | 0.997 (inactive) | 1.01 (inactive) | 1.01 (inactive) | 1.03 (inactive) | 1.01 (inactive) | 0.995 (inactive)
CCCCCCC[N+](CC)(CC)CCCCc1ccc(Cl)cc1 [Clofilium tosylate] (20 µM) | 1.2 | 0.984 | 1.07 | 1.26 | 0.897 (inactive) | 1.32 (inactive) | 0.792 (inactive) | 1.17 (inactive) | 0.968 (inactive) | 0.947 (inactive) | 1.03 (inactive) | 0.867 (inactive)
CC(C)(C)NCC(O)c1cc(O)cc(O)c1 (stereo unspecified) [Terbutaline hemisulfate] (20 µM) | 0.98 | 1.02 | 1.05 | 1.11 | 1.02 (inactive) | 1.05 (inactive) | 1.06 (inactive) | 1.05 (inactive) | 0.985 (inactive) | 0.932 (inactive) | 0.993 (inactive) | 1.06 (inactive)
CC(=O)OCC(=O)[C@@]1(O)CC[C@H]2[C@@H]3CCC4=CC(=O)C=C[C@]4(C)[C@@]3(F)[C@@H](O)C[C@@]21C [Isoflupredone acetate] (20 µM) | 0.985 | 1.02 | 0.983 | 1 | 1.09 (inactive) | 1.03 (inactive) | 1.1 (inactive) | 1 (inactive) | 1.03 (inactive) | 0.988 (inactive) | 1.11 (inactive) | 1.22 (inactive)
CC(C(=O)O)c1ccc2c(c1)CC(=O)c1ccccc1S2 (stereo unspecified) [Zaltoprofen] (20 µM) | 0.876 | 0.998 | 0.985 | 0.873 | 1.1 (inactive) | 1.01 (inactive) | 1.12 (inactive) | 1.01 (inactive) | 1.04 (inactive) | 0.931 (inactive) | 1.05 (inactive) | 1.33 (inactive)
CN(C)CCCN1c2ccccc2Sc2ccc(C(F)(F)F)cc21 [Triflupromazine hydrochloride] (20 µM) | 1.08 | 1.04 | 1.01 | 1.21 | 0.959 (inactive) | 1.05 (inactive) | 0.814 (inactive) | 1.01 (inactive) | 0.998 (inactive) | 1.08 (inactive) | 1.01 (inactive) | 0.821 (inactive)
COCCc1ccc(OCC(O)CNC(C)C)cc1 (stereo not drawn) [Metoprolol-(+)-tartrate salt] (20 µM) | 1.01 | 1.03 | 1.03 | 1.05 | 0.856 (inactive) | 1.02 (inactive) | 1.03 (inactive) | 0.998 (inactive) | 0.955 (inactive) | 1.02 (inactive) | 1 (inactive) | 0.995 (inactive)
CCOc1ccccc1OC(c1ccccc1)C1CNCCO1 (stereo unspecified) [Reboxetine mesylate] (20 µM) | 1.03 | 1.16 | 1.07 | 1.08 | 1.01 (inactive) | 0.997 (inactive) | 1.04 (inactive) | 1.03 (inactive) | 1.01 (inactive) | 0.926 (inactive) | 1 (inactive) | 1.03 (inactive)
CC(C)(C(=O)c1cccnc1)c1cccnc1 [Metyrapone] (20 µM) | 1.01 | 1.01 | 1.01 | 1 | 1.03 (inactive) | 1 (inactive) | 1 (inactive) | 0.985 (inactive) | 1.02 (inactive) | 1.01 (inactive) | 1 (inactive) | 1.01 (inactive)
CNC1(C)C2CCC(C2)C1(C)C (stereo unspecified) [Mecamylamine hydrochloride] (20 µM) | 1.03 | 1.06 | 1.02 | 1.17 | 1.02 (inactive) | 1.06 (inactive) | 1.03 (inactive) | 0.992 (inactive) | 0.994 (inactive) | 0.968 (inactive) | 1 (inactive) | 1.06 (inactive)
C#C[C@]1(O)CC[C@H]2[C@@H]3CCc4cc(O)ccc4[C@H]3CC[C@@]21C [Ethinylestradiol] (20 µM) | 1.22 | 1.04 | 1.07 | 1.05 | 1.01 (inactive) | 1.01 (inactive) | 0.972 (inactive) | 1.05 (inactive) | 0.998 (inactive) | 1.01 (inactive) | 1.01 (inactive) | 0.936 (inactive)
COc1ncnc(NS(=O)(=O)c2ccc(N)cc2)c1OC [Sulfadoxine] (20 µM) | 1 | 1.01 | 1.04 | 1.19 | 1.02 (inactive) | 0.997 (inactive) | 0.985 (inactive) | 1.01 (inactive) | 0.997 (inactive) | 1 (inactive) | 1.01 (inactive) | 0.968 (inactive)
CC(=O)Nc1ccc(OCC(O)CNC(C)C)cc1 (stereo unspecified) [Practolol] (20 µM) | 0.924 | 1.01 | 1 | 1.17 | 1.03 (inactive) | 1.05 (inactive) | 1.04 (inactive) | 1.04 (inactive) | 0.993 (inactive) | 0.999 (inactive) | 1.01 (inactive) | 1.02 (inactive)
O=P(O)(O)C(O)(Cn1ccnc1)P(=O)(O)O [Zoledronic acid hydrate] (20 µM) | 1.08 | 0.974 | 0.978 | 1 | 1.08 (inactive) | 0.973 (inactive) | 0.629 (inactive) | 0.987 (inactive) | 1.02 (inactive) | 1.05 (inactive) | 1 (inactive) | 0.627 (inactive)
NCCc1cc[nH]n1 [Betazole hydrochloride] (20 µM) | 1.01 | 0.989 | 1.03 | 1.02 | 0.96 (inactive) | 1 (inactive) | 1.04 (inactive) | 0.987 (inactive) | 1.02 (inactive) | 1 (inactive) | 1 (inactive) | 1.02 (inactive)
CN(C)C/C=C(/c1ccc(Br)cc1)c1cccnc1 [Zimelidine dihydrochloride monohydrate] (20 µM) | 0.928 | 0.997 | 0.991 | 1.03 | 1.01 (inactive) | 1.03 (inactive) | 0.987 (inactive) | 0.804 (inactive) | 0.993 (inactive) | 1.49 (active) | 0.978 (inactive) | 1.04 (inactive)
CN(C)C(=N)NC(=N)N [Metformin hydrochloride] (20 µM) | 0.988 | 1.02 | 0.989 | 1.26 | 0.96 (inactive) | 1 (inactive) | 1.06 (inactive) | 1.03 (inactive) | 0.96 (inactive) | 0.962 (inactive) | 1.02 (inactive) | 1.08 (inactive)
O=C(CCNNC(=O)c1ccncc1)NCc1ccccc1 [Nialamide] (20 µM) | 0.952 | 0.991 | 1.02 | 0.89 | 1.03 (inactive) | 1.01 (inactive) | 1 (inactive) | 0.997 (inactive) | 1 (inactive) | 1.03 (inactive) | 0.998 (inactive) | 1.01 (inactive)
C[C@H](O)[C@H](O)[C@H]1CNc2[nH]c(N)nc(=O)c2N1 [Sapropterin dihydrochloride] (20 µM) | 1.12 | 0.893 | 0.928 | 0.813 | 0.931 (inactive) | 0.972 (inactive) | 0.945 (inactive) | 1.01 (inactive) | 1.01 (inactive) | 1.03 (inactive) | 1.01 (inactive) | 0.911 (inactive)
CC(C)CN(C[C@@H](O)[C@H](Cc1ccccc1)NC(=O)O[C@H]1CO[C@H]2OCC[C@H]21)S(=O)(=O)c1ccc(N)cc1 [Darunavir] (20 µM) | 1.14 | 1 | 1 | 0.966 | 1.05 (inactive) | 1.01 (inactive) | 0.863 (inactive) | 1.04 (inactive) | 0.998 (inactive) | 1.05 (inactive) | 0.996 (inactive) | 0.837 (inactive)

Reference: the supplement of paper PMC12494721
